Data on 29 molecules can be found in PubChem BioAssay (NCI).

About 83,000 compounds went through this panel and 20% of them were active in at least one assay; those are over-represented in the sample as a whole.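 Testing used 96-well plates and a 48-hour single-concentration exposure. Example: -40 means 40% of the starting cells died.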 A number with no mark means an inactive call. The source made the active and inactive calls. Rule for the calls: active = growth percent below 10; inactive = the rest.

This assay relates to UO-31 renal. Kind of assay: NCI-60 one-dose screen, 48 h (100 = growth as untreated, 0 = no growth, -100 = all killed). To be noted: 10 µM unless noted.
Regarding `O=C(Nc1cccc(Cn2c(=O)[nH]c3ccc(Oc4ncccn4)cc3c2=O)c1)c1ccc(Cl)cc1`, the growth was 47.7%.

Consider `CC[C@H](Nc1ncnc2nc[nH]c12)c1nc2cccc(NCc3ccc(C(=O)NO)o3)c2c(=O)n1-c1ccccc1`, for which the growth was 79%.

On to `CCCCCCCCCC[N+](C)(C)N`, for which the growth was 90.3%.

`C=C(C)C(C(=O)OCC)(C(=O)OCC)C(C)C`: the growth is 100%.

With `COC1=CC(c2ccc[nH]2)=N/C1=C\c1[nH]c(C)c(C(=O)CCCCC(=O)NC(C)(C)C)c1C`, the growth is 18%.

On to `COc1ccc(NC(=O)/C=C(C)/C=C/C=C(C)/C=C/C2=C(C)CCCC2(C)C)cc1`, for which the growth is 53%.

As for `CCCCCCCCc1ccc(OCCOCC[N+](C)(C)CC)cc1` (tested in a mixture with another compound), the growth was 89.4%.

Turning to `COc1cc2c(cc1OC)C(Cc1cc(OC)c(OC)cc1[N+](=O)[O-])=NCC2`, the growth was 66.9%.

As for `O=C1CCNC1`, the growth was 92.1%.

As to `COc1ccc(-c2nnc(SCC(=O)Nc3ccc(C(=O)/C=C/c4cc(OC)c(OC)c(OC)c4)cc3)n2-c2ccccc2)cc1OC`, the growth was 67.5% [100 µM].

`O=S(=O)(O)c1ccc2c(c1)Sc1cc(S(=O)(=O)O)ccc1O2`: the growth was 97%.

On to `Cc1ccc(S(=O)(=O)Nc2cccc(Cn3c(=O)[nH]c4ccc(Oc5ncccn5)cc4c3=O)c2)cc1`, for which the growth was 74.2%.

On to `CCCCCCCCCCC(C[N+](C)(C)C/C=C/c1ccccc1)C(O)c1ccccc1` (centres undefined), for which the growth is 74.1%.

`COc1ccc(/C=C2\CCCC3=C2N=C2SC=NN2C3c2ccc(OC)c(OC)c2)cc1OC` (centres undefined): the growth is 40%.

`COc1cc(CCNc2cnc3cc(N)cc(N)c3n2)cc(OC)c1`: the growth was 90.9%.

In the case of `O=C(CCl)c1ccc2c(c1)CCCC2`, the growth was 91.2%.

Consider `Cc1ccc(C(=O)Nc2ccc(CN3CCN(C)CC3)c(C(F)(F)F)c2)cc1C#Cc1cnc(N)c2ccc(F)cc12`, for which the growth is -97.3% (active).

Take `Cc1ccc(C(=O)Nc2ccc(CN3CCN(C)CC3)c(C(F)(F)F)c2)cc1C#Cc1cncc2ncccc12`: the growth is -96.3% (active).

Consider `O=C(Nc1ccc(-n2cc(-c3ccncc3)c(-c3ccc(Cl)c(O)c3)n2)cc1)c1cc(C(F)(F)F)cc(C(F)(F)F)c1`, for which the growth was 67.5%.

As for `CCCCCCCCCC(C)NC(=O)CCl` (centres undefined), the growth is 83.7%.

As to `COc1ccc(C(=O)CN2C(=O)NC(c3ccccc3)(c3ccccc3)C2=O)cc1`, the growth was 71.2%.

On to `CCCCCCCCC(=O)Nc1ccc(O)cc1`, for which the growth was 61.9%.

Consider `COc1ccc(-c2nc(SCC(C)C)nc(Nc3ccccc3)c2C#N)cc1`, for which the growth was 56.8%.

As to `N#Cc1ccc(NC2c3ccccc3CC2O)cc1` (centres undefined), the growth is 83.1%.

Regarding `N#CCCCCCCCCCCC#N`, the growth was 92.9%.

As for `CCOC(=O)c1ccc2n1CCCc1cnc(NC(C)=O)nc1-2`, the growth was 89.5%.

As for `O=C(/C(Br)=C/c1ccccc1)c1ccccc1`, the growth is -62.5% (active).

With `COc1ccc2c(N)ncc(C#Cc3cc(C(=O)Nc4ccc(CN5CCN(C)CC5)c(C(F)(F)F)c4)cnc3C)c2c1`, the growth is -45.1% (active).

As to `CCCCCCCCCCCC(=O)OC(C)C(=O)Nc1ccccc1` (centres undefined), the growth is 78.2%.
